Here are results for 14 molecules from PubChem BioAssay (NCI).

Each structure is given as a SMILES string. Compounds without any hit were thinned out: in the full panel of roughly 83,000, 20% have a hit.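 Results are percent growth after 48 hours of single-concentration exposure. 100 means growth as in untreated cells, lower positive values show inhibition; negative values down to -100 show cell death.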 Values without a mark were called inactive. Calls of active or inactive are those of the source. Rule for the calls: active = growth percent below 10; inactive = the rest.

Test systems include NCI-H23 lung; NCI-H226 lung; NCI-H322M lung; HOP-62 NSCLC; NCI-H460 lung; HOP-92 NSCLC; NCI-H522 lung; A549/ATCC NSCLC; 786-0 renal; COLO 205 colon.
Holding throughout (experiment): NCI-60 one-dose screen, 48 h (100 = growth as untreated, 0 = no growth, -100 = all killed)
What all share (conditions): 10 µM unless noted

As to `Cc1csc(Nc2nc(-c3ccccn3)nc(C(Cl)(Cl)Cl)n2)n1`, the growth with NCI-H23 lung was 84.9%; with NCI-H226 lung, 101%; in the test with NCI-H322M lung, 80.5%; with HOP-62 NSCLC it was 101%; with NCI-H460 lung, 84%; in the test with HOP-92 NSCLC it was 94.1%. The growth with NCI-H522 lung was 86.7%; in the test with A549/ATCC NSCLC it was 79.4%; in the test with 786-0 renal it was 94.8%; in the test with COLO 205 colon it was 92%.

Consider `Cc1cc(N2CCCCC2)cc(C)c1-c1csc(NC(=O)c2ccncc2)n1`, for which the growth with NCI-H23 lung is 45.1%; with NCI-H226 lung, 60.6%; in the test on NCI-H322M lung it was 78.2%; in the test with HOP-62 NSCLC, 62.5%; in the test with NCI-H460 lung, 66.9%; in the test on HOP-92 NSCLC it was 53.8%. The growth in the test on NCI-H522 lung is 44.1%; in the test on A549/ATCC NSCLC, 49.1%; in the test with 786-0 renal, 77.5%; with COLO 205 colon, 60.6%.

In the case of `CCOCCNC1=C(Cl)C(=O)c2ccccc2C1=O`, the growth was 80.7% in the test on NCI-H23 lung; 121% in the test on NCI-H226 lung; 108% with NCI-H322M lung; 110% in the test with HOP-62 NSCLC; 94.9% with NCI-H460 lung; 127% in the test on HOP-92 NSCLC. The growth is 82.9% with NCI-H522 lung, 101% with A549/ATCC NSCLC, 105% with 786-0 renal and 130% in the test on COLO 205 colon.

On to `COc1ccc(C2=C(Nc3ccc(C(=O)Nc4ccccc4)cc3)C(=O)N(C)C2=O)cc1`, for which the growth in the test on NCI-H23 lung is 88.7%; in the test with NCI-H226 lung, 95.2%; with NCI-H322M lung it was 88.7%; in the test on HOP-62 NSCLC, 72.2%; in the test on NCI-H460 lung, 108%; with HOP-92 NSCLC it was 117%. The growth in the test with NCI-H522 lung is 59.9%; with A549/ATCC NSCLC, 78.2%; in the test with 786-0 renal it was 105%; in the test on COLO 205 colon, 105%.

For `Cn1c(I)c(C#CCO[Si](C)(C)C(C)(C)C)c(=O)[nH]c1=O`, the growth with NCI-H23 lung is 96.4%; in the test on NCI-H226 lung it was 108%; with NCI-H322M lung it was 95.5%; in the test with HOP-62 NSCLC, 96.9%; in the test with NCI-H460 lung it was 106%; in the test with HOP-92 NSCLC it was 59.4%. Moreover, the growth in the test with NCI-H522 lung was 74.2%; in the test with A549/ATCC NSCLC, 107%; with 786-0 renal, 99%; in the test with COLO 205 colon it was 82.7%.

With `CC/C=C\C[C@H](O)C/C=C1/C(=O)C=C[C@@H]1C/C=C\CCCC(=O)N(C)C`, the growth is -27% (active) in the test with NCI-H23 lung; -51.3% (active) in the test with NCI-H226 lung; 18.3% in the test on NCI-H322M lung; -40.2% (active) in the test with HOP-62 NSCLC; -26.3% (active) in the test on NCI-H460 lung; -4.76% (active) in the test with HOP-92 NSCLC. Besides, the growth was -88.2% (active) in the test with NCI-H522 lung, -35.6% (active) in the test on A549/ATCC NSCLC, -66.2% (active) with 786-0 renal and -58.6% (active) with COLO 205 colon.

For `Nc1cnc(C(=O)NNc2nc3cc(F)ccc3n3cccc23)cn1`, the growth is 44% in the test with NCI-H23 lung; 49.5% with NCI-H226 lung; 26.3% in the test on NCI-H322M lung; 33% in the test with HOP-62 NSCLC; 7.9% (active) in the test on NCI-H460 lung; 64.2% in the test with HOP-92 NSCLC. In addition, the growth is 16.7% with NCI-H522 lung, 38.8% in the test on A549/ATCC NSCLC, 37.7% with 786-0 renal and 9.48% (active) in the test with COLO 205 colon.

As to `O=C1NC(=O)C(Cc2ccc(OCc3ccc(-c4ccc(Cl)cc4Cl)cc3)cc2)S1` (stereo not given), the growth in the test on NCI-H23 lung is 46.9%; in the test on NCI-H226 lung it was 74.5%; in the test with NCI-H322M lung it was 90.8%; in the test on HOP-62 NSCLC it was 66.4%; in the test on NCI-H460 lung it was 58.5%; in the test on HOP-92 NSCLC, 53.7%. The growth with NCI-H522 lung was 26.8%; with A549/ATCC NSCLC, 39.4%; with 786-0 renal, 63.8%; in the test with COLO 205 colon, 90.4%.

Consider `COC(=O)c1nc(-c2ccc(C)cc2)oc1S(=O)(=O)c1cccc(OC)c1`, for which the growth with NCI-H23 lung is 92.6%; in the test with NCI-H226 lung, 87%; in the test with NCI-H322M lung, 93.3%; in the test on HOP-62 NSCLC it was 96.2%; in the test with NCI-H460 lung, 104%; with HOP-92 NSCLC it was 79.6%. The growth in the test with NCI-H522 lung was 33.8%; in the test on A549/ATCC NSCLC, 97.5%; in the test with 786-0 renal, 85.2%; in the test on COLO 205 colon it was -8.96% (active).

Consider `Cc1ccc(NC(=O)Cn2cc(CN3CCN(c4ccnc5cc(Cl)ccc45)CC3)nn2)cc1`, for which the growth was 90% with NCI-H23 lung; 84.9% in the test with NCI-H226 lung; 97.7% in the test on NCI-H322M lung; 70.3% in the test with HOP-62 NSCLC; 92.2% with NCI-H460 lung; 52.6% in the test with HOP-92 NSCLC. Also, the growth in the test with NCI-H522 lung is 87.3%; in the test with A549/ATCC NSCLC, 93.4%; in the test with 786-0 renal, 96%; in the test with COLO 205 colon, 98.8%.

`O=C1/C(=C/c2ccccc2O)CC/C1=C\c1ccccc1O`: the growth in the test with NCI-H23 lung is 59.8%; in the test with NCI-H226 lung, 82.9%; with NCI-H322M lung, 96.4%; in the test on HOP-62 NSCLC, 94%; in the test on NCI-H460 lung, 68.9%; in the test with HOP-92 NSCLC it was 20%. Moreover, the growth was 56% with NCI-H522 lung, 93.8% with A549/ATCC NSCLC, 54.3% with 786-0 renal and 107% in the test on COLO 205 colon.

In the case of `CSc1nc(N)c(NS(=O)(=O)c2ccc(C(C)=O)cc2)c(=O)[nH]1`, the growth was 95.5% with NCI-H23 lung; 103% in the test on NCI-H226 lung; 100% with NCI-H322M lung; 105% in the test on HOP-62 NSCLC; 103% in the test on NCI-H460 lung; 103% with HOP-92 NSCLC. In addition, the growth is 99.6% in the test with NCI-H522 lung, 102% in the test on A549/ATCC NSCLC, 78.9% in the test on 786-0 renal and 98.6% in the test with COLO 205 colon.

With `COc1ccc(Nc2ncc(Br)c(NCCCNC(=O)C3CCCC3)n2)cc1`, the growth with NCI-H23 lung was 30.3%; in the test on NCI-H226 lung, 28.5%; in the test with NCI-H322M lung, 58.5%; in the test with HOP-62 NSCLC, 22.4%; in the test with NCI-H460 lung it was 23.6%; with HOP-92 NSCLC it was 26%. In addition, the growth in the test with NCI-H522 lung is 65.7%; in the test on A549/ATCC NSCLC, 38.9%; in the test with 786-0 renal, 36.3%; with COLO 205 colon, 21.6%.

For the molecule `Cc1c(-c2ccc(O)cc2)n(Cc2ccc(OCCN3CCCCCC3)cc2)c2ccc(O)cc12`, the growth with NCI-H23 lung is 77%; with NCI-H226 lung it was 89.7%; in the test with NCI-H322M lung, 92.3%; in the test on HOP-62 NSCLC it was 80.6%; with NCI-H460 lung it was 89.3%; in the test on HOP-92 NSCLC it was 59.3%. Besides, the growth in the test on NCI-H522 lung was 75.5%; in the test on A549/ATCC NSCLC, 72.5%; in the test with 786-0 renal, 75.7%; in the test on COLO 205 colon, 106%.
